Inconclusive results are not listed. Activity calls are given as the source filed them. Unless noted, calls follow the shape of the dose curve; as a rule, active = well fitted curve in the direction sought with a large enough effect in the repeat runs; inconclusive = weak or mixed curves; inactive = no such curve, though single readings can be large; an effect the other way counts as inactive or inconclusive.
How the values were obtained:
[1] = qHTS assay to identify small molecule antagonists of the thyroid receptor (TR) signaling pathway - cell viability counter screen (AID 743064); also: nearly all actives have a fitted effect of over 50% in size
Summary of the method: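 GH3.TRE-Luc rat pituitary cells dosed after 4 hr plating, co-stimulated with T3 at 1 nM final, incubated 23.5 h at 37 C. Viability measured in the same wells by CellTiter-Fluor fluorescence after 30 min further at 37 C.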

[2] = qHTS assay to identify small molecule antagonists of the thyroid receptor (TR) signaling pathway (AID 743065); also: series mostly up to about 70 µM; nearly all actives have a fitted effect of over 55% in size
Summary of the method: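 Antagonism measured as loss of luciferase signal in GH3 cells stably carrying a TRE-luciferase reporter, co-treated with compound and T3 (1 nM final) for 23.5 h at 37 C. Viability was read in the same well by CellTiter-Fluor.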

[3] = system: thyroid hormone receptor (rat, GH3 cells); experiment: qHTS assay to identify small molecule agonists of the thyroid receptor (TR) signaling pathway (AID 743066; calls by dose curve)
[4] = molecular target: Estrogen receptor (Homo sapiens) (UniProt P03372); experiment: qHTS assay to identify small molecule antagonists of the estrogen receptor alpha (ER-alpha) signaling pathway (AID 743069; active = well fitted curve in the direction sought with a large enough effect in the signal ratio in the repeat runs, not every such curve was filed as active; the % refers to the signal ratio)
Sequence of Estrogen receptor (Homo sapiens) (P03372 whole entry, looked up): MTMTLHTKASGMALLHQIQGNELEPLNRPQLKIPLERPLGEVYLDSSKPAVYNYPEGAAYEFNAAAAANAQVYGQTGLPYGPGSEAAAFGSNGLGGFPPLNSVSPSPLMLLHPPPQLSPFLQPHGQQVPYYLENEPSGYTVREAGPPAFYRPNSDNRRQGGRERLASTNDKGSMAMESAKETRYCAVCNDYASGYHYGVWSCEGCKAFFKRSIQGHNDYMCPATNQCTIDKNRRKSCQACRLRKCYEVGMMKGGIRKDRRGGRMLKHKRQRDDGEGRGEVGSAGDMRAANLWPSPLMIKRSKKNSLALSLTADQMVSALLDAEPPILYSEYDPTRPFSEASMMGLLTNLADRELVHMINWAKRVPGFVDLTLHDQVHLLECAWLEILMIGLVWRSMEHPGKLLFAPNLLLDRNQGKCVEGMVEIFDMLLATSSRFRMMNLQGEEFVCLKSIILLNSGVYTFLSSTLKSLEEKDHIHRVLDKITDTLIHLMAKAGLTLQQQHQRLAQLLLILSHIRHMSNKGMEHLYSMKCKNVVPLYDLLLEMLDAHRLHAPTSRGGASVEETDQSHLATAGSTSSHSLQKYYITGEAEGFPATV
Summary of the method: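 Fluorescence intensity from a beta-lactamase FRET substrate served as the read-out. Cells: HEK293 with stably integrated ER-alpha-UAS-bla reporter. Agonist 17beta-estradiol was co-added with compounds; incubation 18 hr at 37C, substrate 2 hr at room temperature.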

[5] = qHTS assay to identify small molecule antagonists of the estrogen receptor alpha (ER-alpha) signaling pathway - cell viability counter screen (AID 743074; calls by dose curve; also: nearly all actives have a fitted effect of over 45% in size)
[6] = molecular target: Estrogen receptor (Homo sapiens) (UniProt P03372); experiment: qHTS assay to identify small molecule agonists of the estrogen receptor alpha (ER-alpha) signaling pathway (AID 743075; calls by dose curve)
[7] = molecular target: Estrogen receptor (Homo sapiens) (UniProt P03372); experiment: qHTS assay to identify small molecule agonists of the estrogen receptor alpha (ER-alpha) signaling pathway using the BG1 cell line (AID 743079); also: nearly all actives have a fitted effect of over 20% in size
[8] = qHTS assay to identify small molecule antagonists of the estrogen receptor alpha (ER-alpha) signaling pathway using the BG1 cell line (AID 743080; calls by dose curve;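 also: BG1 cells stimulated with 17beta-estradiol alongside compound; series mostly up to about 70 µM; nearly all actives have a fitted effect of over 25% in size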)
Summary of the method: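 Seeding, 24 h rest, compound transfer from DMSO, 17beta-estradiol addition, 21.5 h incubation, CellTiter-Fluor (30 min, 37 C), then ONE-Glo (30 min, room temperature): this sequence was run on BG1-Luc-4E2 reporter cells.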

[9] = qHTS assay to identify small molecule antagonists of the estrogen receptor alpha (ER-alpha) signaling pathway using the BG1 cell line - cell viability counter screen (AID 743081);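 also: compound given together with 17beta-estradiol as the ER stimulus; series mostly up to about 70 µM; nearly all actives have a fitted effect of over 45% in size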
Aromatase (Homo sapiens) = Aromatase (Homo sapiens) (UniProt P11511); experiment: qHTS assay to identify aromatase inhibitors (AID 743083); also: series mostly up to about 70 µM; nearly all actives have a fitted effect of over 55% in size
Sequence of Aromatase (Homo sapiens) (P11511 whole entry, looked up): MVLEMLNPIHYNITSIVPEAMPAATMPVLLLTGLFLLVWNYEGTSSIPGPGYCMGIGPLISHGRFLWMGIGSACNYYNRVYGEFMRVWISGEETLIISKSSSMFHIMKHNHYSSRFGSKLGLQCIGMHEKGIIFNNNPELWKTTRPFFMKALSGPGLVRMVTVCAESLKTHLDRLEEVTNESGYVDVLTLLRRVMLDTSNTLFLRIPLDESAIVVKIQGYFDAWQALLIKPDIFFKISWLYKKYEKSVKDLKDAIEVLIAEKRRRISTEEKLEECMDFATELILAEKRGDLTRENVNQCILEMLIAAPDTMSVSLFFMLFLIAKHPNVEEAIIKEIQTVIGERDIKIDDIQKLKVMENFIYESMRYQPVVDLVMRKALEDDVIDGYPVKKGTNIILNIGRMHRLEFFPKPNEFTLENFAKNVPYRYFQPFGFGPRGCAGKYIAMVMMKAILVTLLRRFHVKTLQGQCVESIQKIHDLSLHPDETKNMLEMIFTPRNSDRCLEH

[10] = qHTS assay to identify aromatase inhibitors - cell viability counter screen (AID 743084);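 also: cells stimulated with testosterone during compound exposure; nearly all actives have a fitted effect of over 55% in size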
[11] = molecular target: Aryl hydrocarbon receptor (Homo sapiens) (UniProt P35869); experiment: qHTS assay to identify small molecule that activate the aryl hydrocarbon receptor (AhR) signaling pathway (AID 743085);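 also: HG2L7.5c1 human HepG2 liver cells with stably integrated DRE-driven firefly reporter; series mostly up to about 70 µM; nearly all actives have a fitted effect of over 15% in size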
Sequence of Aryl hydrocarbon receptor (Homo sapiens) (P35869 whole entry, looked up): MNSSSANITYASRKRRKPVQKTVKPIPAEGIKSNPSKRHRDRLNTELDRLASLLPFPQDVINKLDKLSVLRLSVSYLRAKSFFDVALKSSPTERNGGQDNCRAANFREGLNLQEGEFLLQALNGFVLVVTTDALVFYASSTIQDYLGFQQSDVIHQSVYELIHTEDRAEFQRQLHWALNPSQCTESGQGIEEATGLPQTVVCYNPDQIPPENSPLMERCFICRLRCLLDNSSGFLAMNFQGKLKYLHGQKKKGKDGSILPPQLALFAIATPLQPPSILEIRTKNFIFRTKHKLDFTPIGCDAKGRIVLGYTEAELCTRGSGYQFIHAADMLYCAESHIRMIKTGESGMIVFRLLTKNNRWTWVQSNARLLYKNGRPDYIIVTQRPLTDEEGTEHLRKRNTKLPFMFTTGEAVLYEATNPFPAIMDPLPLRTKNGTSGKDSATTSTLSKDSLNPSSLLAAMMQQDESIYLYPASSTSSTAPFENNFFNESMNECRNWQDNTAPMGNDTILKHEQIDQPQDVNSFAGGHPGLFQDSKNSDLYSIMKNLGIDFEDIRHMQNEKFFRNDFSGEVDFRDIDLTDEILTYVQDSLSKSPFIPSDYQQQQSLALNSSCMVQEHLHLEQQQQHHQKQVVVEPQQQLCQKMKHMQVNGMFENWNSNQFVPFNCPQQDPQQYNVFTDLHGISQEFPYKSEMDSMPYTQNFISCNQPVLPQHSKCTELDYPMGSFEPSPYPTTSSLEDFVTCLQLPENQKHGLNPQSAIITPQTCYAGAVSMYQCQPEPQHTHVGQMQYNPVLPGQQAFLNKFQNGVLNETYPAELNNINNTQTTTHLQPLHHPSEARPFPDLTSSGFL
Summary of the method: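 HepG2 cells stably carrying a 20-DRE firefly luciferase reporter (HG2L7.5c1) treated with compound for 24 hr at 37C. Luciferase read by ONE-Glo luminescence, with CellTiter-Fluor viability read first.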

[12] = qHTS assay to identify small molecule that activate the aryl hydrocarbon receptor (AhR) signaling pathway - cell viability counter screen (AID 743086);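 also: HepG2 liver cells carrying the AhR DRE luciferase reporter; series mostly up to about 70 µM; nearly all actives have a fitted effect of over 45% in size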
Summary of the method: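 Cytotoxicity counter screen: CellTiter-Fluor signal (30 min, 37 C) in 4000 HepG2 cells/well carrying the DRE-luciferase reporter, following 24 h compound exposure at 37 C.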

[13] = molecular target: Peroxisome proliferator-activated receptor gamma (Homo sapiens) (UniProt P37231); experiment: qHTS assay to identify small molecule agonists of the peroxisome proliferator-activated receptor gamma (PPARg) signaling pathway (AID 743094; active = well fitted activation curve with a large enough effect in the signal ratio in the repeat runs, not every such curve was filed as active; the % refers to the signal ratio)
Sequence of Peroxisome proliferator-activated receptor gamma (Homo sapiens) (P37231 whole entry, looked up): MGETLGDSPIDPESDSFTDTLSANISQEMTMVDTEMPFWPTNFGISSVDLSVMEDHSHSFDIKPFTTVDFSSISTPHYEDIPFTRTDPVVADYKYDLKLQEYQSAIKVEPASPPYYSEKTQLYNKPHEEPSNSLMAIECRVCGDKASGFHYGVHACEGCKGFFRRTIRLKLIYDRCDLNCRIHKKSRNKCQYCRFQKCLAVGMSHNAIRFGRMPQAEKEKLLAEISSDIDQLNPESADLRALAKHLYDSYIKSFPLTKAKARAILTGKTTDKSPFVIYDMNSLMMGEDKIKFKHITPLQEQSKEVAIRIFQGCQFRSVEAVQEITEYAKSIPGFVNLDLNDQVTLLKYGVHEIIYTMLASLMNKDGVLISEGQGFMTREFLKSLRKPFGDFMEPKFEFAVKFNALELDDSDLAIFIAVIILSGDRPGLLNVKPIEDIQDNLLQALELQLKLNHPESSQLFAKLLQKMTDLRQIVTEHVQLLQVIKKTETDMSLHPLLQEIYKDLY
Summary of the method: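 Agonist activity was taken from a beta-lactamase reporter (FRET substrate, 1 h at room temperature) in HEK293H cells carrying a PPARg UAS-bla construct. Compounds in DMSO were incubated 17 h at 37C after a 5 h cell pre-incubation.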

[14] = molecular target: Peroxisome proliferator-activated receptor gamma (Homo sapiens) (UniProt P37231); experiment: qHTS assay to identify small molecule antagonists of the peroxisome proliferator-activated receptor gamma (PPARg) signaling pathway (AID 743191; calls by dose curve; also: series mostly up to about 63 µM; nearly all actives have a fitted effect of over 30% in size)
Summary of the method: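 Beta-lactamase reporter under UAS control in HEK293H PPARg-bla cells; compound treatment 17 h at 37C. Read-out: fluorescence intensity after 1 h room-temperature incubation with LiveBLAzer B/G FRET substrate.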

[15] = qHTS assay to identify small molecule antagonists of the peroxisome proliferator-activated receptor gamma (PPARg) signaling pathway - cell viability counter screen (AID 743194); also: nearly all actives have a fitted effect of over 55% in size
Summary of the method: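 Viability was measured as CellTiter-Glo luminescence in GeneBLAzer PPARg UAS-bla HEK293H cells. These cells had been exposed 17 h at 37 C to compounds together with rosiglitazone at 50 nM final, with the beta-lactamase readout taken in the same wells.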

[16] = qHTS assay for small molecule agonists of the antioxidant response element (ARE) signaling pathway (AID 743202; active = well fitted activation curve with a large enough effect in the signal ratio in the repeat runs, not every such curve was filed as active; the % refers to the signal ratio)
Summary of the method: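 Beta-lactamase reporter activity, read as fluorescence intensity, reflects ARE/Nrf2 pathway induction in HepG2 cells after 16 h compound exposure at 37 C; substrate loading was 2 h at room temperature.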

[17] = qHTS assay for small molecule agonists of the antioxidant response element (ARE) signaling pathway - cell viability counter screen (AID 743203; calls by dose curve; also: nearly all actives have a fitted effect of over 55% in size)
Summary of the method: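 Viability counter screen: CellTiter-Glo luminescence, read after 30 min at room temperature, in ARE-bla HepG2 wells. Compound exposure lasted 16 h at 37C/5% CO2, following a 5 h pre-incubation of the cells after plating.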

[18] = qHTS assay for small molecule activators of the heat shock response signaling pathway - cell viability counter screen (AID 743209); also: nearly all actives have a fitted effect of over 50% in size
Summary of the method: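 Cytotoxicity counter screen run in the same wells as the heat-shock bla reporter assay: HeLa HSE-bla cells, 5 h compound exposure at 37 C, viability read by CellTiter-Glo luminescence.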

[19] = qHTS assay for small molecule activators of the heat shock response signaling pathway (AID 743210; active = well fitted activation curve with a large enough effect in the signal ratio in the repeat runs, with a control signal flat, not every such curve was filed as active; the % refers to the signal ratio;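 also: HeLa cells with beta-lactamase reporter driven by heat shock elements; series mostly up to about 63 µM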)
Summary of the method: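 Fluorescence from a cleaved B/G FRET substrate (2.5 h, room temp) reports HSE-driven beta-lactamase in HeLa cells treated 5 h at 37 C with DMSO-dissolved compounds.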

Measured: Potency

CC(C)c1cccc(C(C)C)c1N
inactive: all assays above

CCCCc1ccc2cccc(S(=O)(=O)O)c2c1
not listed: [13] | [16] | [19]
inactive: all other assays above

CCOC(=O)Nc1ccc2c(c1)N(C(=O)CCN1CCOCC1)c1ccccc1S2
not listed: [14] | [16] | [19]
inactive: all other assays above

Cc1cc(C)cc(OCC2CNC(=O)O2)c1 (centres undefined)
not listed: [18]
inactive: all other assays above

CCCCNc1ccccc1
inactive: all assays above

CC(C)[N+](C)(C)CC(O)COc1cccc2ccccc12 (centres undefined)
not listed: [16]
inactive: all other assays above

COCc1ccc(COC)cc1
not listed: [18]
inactive: all other assays above

O=C1C(CCS(=O)c2ccccc2)C(=O)N(c2ccccc2)N1c1ccccc1 (centres undefined)
not listed: [14] | [15]
inactive: all other assays above
